# Assay results published in paper PMC9911399, “Two distinct binding modes provide the RNA-binding protein RbFox with extraordinary sequence specificity”.
# Residue numbers refer to the chain shown, from its start. The full ranking holds about 16,000 sequences; the median of “ka relative to ugcaugu” is about 0.096, and the highest 2% start at about 0.35. The full list was thinned out, with the highest values kept by preference.
# T1: RBFOX1 RRM RbFoxmut (Fox-RRM*) (Homo sapiens, UniProt Q9NWB1 109-208, R118D;E147R;N151S;E152T)
# T1 sequence: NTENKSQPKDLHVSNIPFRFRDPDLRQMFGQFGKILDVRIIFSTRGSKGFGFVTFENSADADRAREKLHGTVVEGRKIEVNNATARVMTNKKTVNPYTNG
# B1: UUGGUAC (DNA:RNA)
# RNA: GGGAGACCGGAAUUCAGAUUGUCCUUGGUACUUAAAUCCCGUCGUAGCCACCA
# DNA 1: CAATCTGAATTCCGGTCTCCC
# DNA 2: TGGTGGCTACGACGGGATT
# B2: CGUCAGG (DNA:RNA)
# RNA: GGGAGACCGGAAUUCAGAUUGUCCCGUCAGGUUAAAUCCCGUCGUAGCCACCA
# DNA 1: CAATCTGAATTCCGGTCTCCC
# DNA 2: TGGTGGCTACGACGGGATT
# B3: ACUGCGG (DNA:RNA)
# RNA: B2 RNA with C25A, G26C, C28G, A29C
# DNA 1: CAATCTGAATTCCGGTCTCCC
# DNA 2: TGGTGGCTACGACGGGATT
# B4: UAAAUAU (DNA:RNA)
# RNA: B1 RNA with U26A, G27A, G28A, C31U
# DNA 1: CAATCTGAATTCCGGTCTCCC
# DNA 2: TGGTGGCTACGACGGGATT
# B5: UCUACGU (DNA:RNA)
# RNA: B2 RNA with C25U, G26C, C28A, A29C, G31U
# DNA 1: CAATCTGAATTCCGGTCTCCC
# DNA 2: TGGTGGCTACGACGGGATT
# B6: AGUUUCU (DNA:RNA)
# RNA: B2 RNA with C25A, C28U, A29U, G30C, G31U
# DNA 1: CAATCTGAATTCCGGTCTCCC
# DNA 2: TGGTGGCTACGACGGGATT
# B7: UAGACCC (DNA:RNA)
# RNA: B1 RNA with U26A, G28A, U29C, A30C
# DNA 1: CAATCTGAATTCCGGTCTCCC
# DNA 2: TGGTGGCTACGACGGGATT
# B8: UUGAAUC (DNA:RNA)
# RNA: B1 RNA with G28A, U29A, A30U
# DNA 1: CAATCTGAATTCCGGTCTCCC
# DNA 2: TGGTGGCTACGACGGGATT
# B9: UUGUUGA (DNA:RNA)
# RNA: B1 RNA with G28U, A30G, C31A
# DNA 1: CAATCTGAATTCCGGTCTCCC
# DNA 2: TGGTGGCTACGACGGGATT
# B10: UUGAAUG (DNA:RNA)
# RNA: B1 RNA with G28A, U29A, A30U, C31G
# DNA 1: CAATCTGAATTCCGGTCTCCC
# DNA 2: TGGTGGCTACGACGGGATT
# B11: UUGAUUC (DNA:RNA)
# RNA: B1 RNA with G28A, A30U
# DNA 1: CAATCTGAATTCCGGTCTCCC
# DNA 2: TGGTGGCTACGACGGGATT
# B12: UUGAUUG (DNA:RNA)
# RNA: B1 RNA with G28A, A30U, C31G
# DNA 1: CAATCTGAATTCCGGTCTCCC
# DNA 2: TGGTGGCTACGACGGGATT
# B13: UUAAAUG (DNA:RNA)
# RNA: B2 RNA with C25U, G26U, U27A, C28A, G30U
# DNA 1: CAATCTGAATTCCGGTCTCCC
# DNA 2: TGGTGGCTACGACGGGATT
# B14: UUGAUCC (DNA:RNA)
# RNA: B1 RNA with G28A, A30C
# DNA 1: CAATCTGAATTCCGGTCTCCC
# DNA 2: TGGTGGCTACGACGGGATT
# B15: UUAAAUC (DNA:RNA)
# RNA: B1 RNA with G27A, G28A, U29A, A30U
# DNA 1: CAATCTGAATTCCGGTCTCCC
# DNA 2: TGGTGGCTACGACGGGATT
# B16: UUGAAAU (DNA:RNA)
# RNA: B1 RNA with G28A, U29A, C31U
# DNA 1: CAATCTGAATTCCGGTCTCCC
# DNA 2: TGGTGGCTACGACGGGATT
# B17: CCAAUUG (DNA:RNA)
# RNA: B2 RNA with G26C, U27A, C28A, A29U, G30U
# DNA 1: CAATCTGAATTCCGGTCTCCC
# DNA 2: TGGTGGCTACGACGGGATT
# B18: GUGGUAG (DNA:RNA)
# RNA: B1 RNA with U25G, C31G
# DNA 1: CAATCTGAATTCCGGTCTCCC
# DNA 2: TGGTGGCTACGACGGGATT
# B19: UUUUCUG (DNA:RNA)
# RNA: B2 RNA with C25U, G26U, C28U, A29C, G30U
# DNA 1: CAATCTGAATTCCGGTCTCCC
# DNA 2: TGGTGGCTACGACGGGATT
# B20: UCCUCCG (DNA:RNA)
# RNA: B2 RNA with C25U, G26C, U27C, C28U, A29C, G30C
# DNA 1: CAATCTGAATTCCGGTCTCCC
# DNA 2: TGGTGGCTACGACGGGATT
# B21: GCCCAGU (DNA:RNA)
# RNA: B2 RNA with C25G, G26C, U27C, G31U
# DNA 1: CAATCTGAATTCCGGTCTCCC
# DNA 2: TGGTGGCTACGACGGGATT
# B22: CACCGGG (DNA:RNA)
# RNA: B2 RNA with G26A, U27C, A29G
# DNA 1: CAATCTGAATTCCGGTCTCCC
# DNA 2: TGGTGGCTACGACGGGATT
# B23: GGGGUUG (DNA:RNA)
# RNA: B1 RNA with U25G, U26G, A30U, C31G
# DNA 1: CAATCTGAATTCCGGTCTCCC
# DNA 2: TGGTGGCTACGACGGGATT
# B24: GGGGUCG (DNA:RNA)
# RNA: B1 RNA with U25G, U26G, A30C, C31G
# DNA 1: CAATCTGAATTCCGGTCTCCC
# DNA 2: TGGTGGCTACGACGGGATT
# B25: GGGUCCG (DNA:RNA)
# RNA: B2 RNA with C25G, U27G, C28U, A29C, G30C
# DNA 1: CAATCTGAATTCCGGTCTCCC
# DNA 2: TGGTGGCTACGACGGGATT
# B26: GGGUUGA (DNA:RNA)
# RNA: B2 RNA with C25G, U27G, C28U, A29U, G31A
# DNA 1: CAATCTGAATTCCGGTCTCCC
# DNA 2: TGGTGGCTACGACGGGATT
# B27: GGGUUAA (DNA:RNA)
# RNA: B1 RNA with U25G, U26G, G28U, C31A
# DNA 1: CAATCTGAATTCCGGTCTCCC
# DNA 2: TGGTGGCTACGACGGGATT
# B28: GGGGGGG (DNA:RNA)
# RNA: B2 RNA with C25G, U27G, C28G, A29G
# DNA 1: CAATCTGAATTCCGGTCTCCC
# DNA 2: TGGTGGCTACGACGGGATT
# B29: CGGUUGA (DNA:RNA)
# RNA: B2 RNA with U27G, C28U, A29U, G31A
# DNA 1: CAATCTGAATTCCGGTCTCCC
# DNA 2: TGGTGGCTACGACGGGATT
# B30: CGGGUUG (DNA:RNA)
# RNA: B2 RNA with U27G, C28G, A29U, G30U
# DNA 1: CAATCTGAATTCCGGTCTCCC
# DNA 2: TGGTGGCTACGACGGGATT
# B31: GUCGGGG (DNA:RNA)
# RNA: B2 RNA with C25G, G26U, U27C, C28G, A29G
# DNA 1: CAATCTGAATTCCGGTCTCCC
# DNA 2: TGGTGGCTACGACGGGATT
# B32: CGGGUCG (DNA:RNA)
# RNA: B2 RNA with U27G, C28G, A29U, G30C
# DNA 1: CAATCTGAATTCCGGTCTCCC
# DNA 2: TGGTGGCTACGACGGGATT
# B33: CGGGGGG (DNA:RNA)
# RNA: B2 RNA with U27G, C28G, A29G
# DNA 1: CAATCTGAATTCCGGTCTCCC
# DNA 2: TGGTGGCTACGACGGGATT
# Target: T1, RBFOX1 RRM RbFoxmut (Fox-RRM*)
# Test: EMSA; HiTS-Eq, 1 nM pool, 10 min; buffer printed only for the single-RNA assays: 10 mM Tris pH 7.5, 150 mM NaCl, 3.4 mM EDTA, 0.001% NP-40, 30 C
# Conditions: tags: His6 N-terminal (pET28a); label: 5' 32P
# How it was run: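 Purified RbFox RRM, wild type or mutant, was incubated for 10 min in 50 µL with 1 nM of a 5′-radiolabelled RNA pool carrying 7 randomized nucleotides, whose flanks were annealed to DNA oligonucleotides, over a series of increasing protein concentrations. Unbound RNA was resolved on 8% native PAGE, cut out, reverse-transcribed, barcoded by PCR and sequenced on an Illumina HiSeq 2500. Relative association constants were derived from changes in read counts for each RNA species versus the control reaction and normalised to the cognate motif.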
row,Binder,binding signal
1,B1,0.144 KA relative to UGCAUGU
2,B2,0.113 KA relative to UGCAUGU
3,B3,0.0963 KA relative to UGCAUGU
4,B4,0.0636 KA relative to UGCAUGU
5,B5,0.118 KA relative to UGCAUGU
6,B6,0.0838 KA relative to UGCAUGU
7,B7,0.0507 KA relative to UGCAUGU
8,B8,0.374 KA relative to UGCAUGU
9,B9,0.0998 KA relative to UGCAUGU
10,B10,1.17 KA relative to UGCAUGU
11,B11,0.196 KA relative to UGCAUGU
12,B12,0.381 KA relative to UGCAUGU
13,B13,0.0888 KA relative to UGCAUGU
14,B14,0.0834 KA relative to UGCAUGU
15,B15,0.0555 KA relative to UGCAUGU
16,B16,0.0963 KA relative to UGCAUGU
17,B17,0.0976 KA relative to UGCAUGU

row,Binder,binding signal
1,B18,0.181 KA relative to UGCAUGU
2,B19,0.0689 KA relative to UGCAUGU
3,B20,0.0609 KA relative to UGCAUGU
4,B21,0.102 KA relative to UGCAUGU
5,B22,0.0671 KA relative to UGCAUGU
6,B23,0.609 KA relative to UGCAUGU
7,B24,0.357 KA relative to UGCAUGU
8,B25,0.238 KA relative to UGCAUGU
9,B26,0.356 KA relative to UGCAUGU
10,B27,0.0954 KA relative to UGCAUGU
11,B28,0.0675 KA relative to UGCAUGU
12,B29,0.139 KA relative to UGCAUGU
13,B30,0.66 KA relative to UGCAUGU
14,B31,0.101 KA relative to UGCAUGU
15,B32,0.259 KA relative to UGCAUGU
16,B33,0.0805 KA relative to UGCAUGU
